Records with an inconclusive call do not appear. A number with no mark means an inactive call. Calls of active or inactive are those of the source. The call rests on the fitted dose curve; in most records, active means well fitted activation curve with a large enough effect in the repeat runs; inconclusive means weak or mixed curves; inactive means no such curve, though single readings can be large or run the other way.
biological target: Nuclear receptor subfamily 1 group I member 2 (Rattus norvegicus) (UniProt Q9R1A7); assay: Rat pregnane X receptor (rPXR) activation by small molecules, qHTS assay (AID 1346983); conditions: rPXR luciferase reporter cells, One-Glo luminescence, 24 h; max activation: hits give high values; further: nearly all actives have a fitted effect of over 20% in size
Text: National Center for Advancing Translational Sciences [NCATS] NIH Chemical Genomics Center [NCGC] U.S. Environmental Protection Agency [EPA] National Institutes of Environmental Health Sciences [NIEHS] National Toxicology Program [NTP] Assay overview: The Pregnane X receptor (PXR), a ligand activated nuclear receptor plays a critical role in the regulation of genes involved in drug metabolism and transporters. PXR binds xenobiotics and when compounds interact with PXR produces enhanced expression of CYP3A genes. In humans PXR activation and CYP3A4 induction can be problematic due to their interactions with co-medicated drugs and decrease their efficacy or increase their own metabolism. However, there are known species-specific differences with regard to PXR activation that should be taken into account when animal PXR data are extrapolated to humans. A cell based rat PXR (rPXR) assay (developed by Puracyp, Inc., CA) was used to assess the activation of rPXR.
Assay Protocol Summary: rPXR cells were dispensed at 2,000 per well in 5uL of assay medium into white, solid-bottom 1536-well plates using a Multidrop Combi dispenser (Thermo Scientific). The assay plates were incubated at 37 C for 5hr before transferring 23 nL of test compounds dissolved in DMSO and positive control via Pintool station (Wako). The assay plates were incubated at 37 C for 24 hr. Then 5ul One-Glo assay reagent (Promega) was added to each plate by a Flying Reagent Dispenser (FRD, Aurora Discovery) and following 30 min incubation at room temperature, luciferase activity was quantified on a ViewLux plate reader (Perkin Elmer).
On the % scale 0 is the no-effect control and ±100 the full control effect; potency means the concentration at half of the fitted maximal effect.

Sequence of Nuclear receptor subfamily 1 group I member 2 (Rattus norvegicus) (Q9R1A7 whole entry, looked up): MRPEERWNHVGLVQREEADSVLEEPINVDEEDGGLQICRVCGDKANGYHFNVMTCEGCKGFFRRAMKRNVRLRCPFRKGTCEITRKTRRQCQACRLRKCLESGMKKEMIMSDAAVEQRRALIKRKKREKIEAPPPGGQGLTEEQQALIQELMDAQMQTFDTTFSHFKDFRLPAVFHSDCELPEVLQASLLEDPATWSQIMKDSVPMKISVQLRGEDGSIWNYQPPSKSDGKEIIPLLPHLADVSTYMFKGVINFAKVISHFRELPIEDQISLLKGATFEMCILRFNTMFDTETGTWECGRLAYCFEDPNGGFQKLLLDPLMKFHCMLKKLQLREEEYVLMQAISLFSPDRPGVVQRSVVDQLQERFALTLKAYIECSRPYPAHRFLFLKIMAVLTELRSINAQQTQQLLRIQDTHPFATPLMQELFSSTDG

SMILES | max activation [%] | Potency
COC(=O)[C@@H]1CC2=CC(=O)CC[C@]2(C)[C@@]23O[C@@H]2C[C@@]2(C)[C@@H](CC[C@@]24CCC(=O)O4)[C@H]13 | -1.51 | 
C[C@@H]1C[C@H]2[C@@H]3CCC4=CC(=O)C=C[C@]4(C)[C@@]3(F)[C@@H](O)C[C@]2(C)[C@H]1C(=O)CO |  | 2.51 µM (active)
CCCCCCCCCCCC(=O)[O][Sn]([CH2]CCC)([CH2]CCC)[O]C(=O)CCCCCCCCCCC | -0.202 | 
N#C/C(=C1\SCC(c2ccccc2Cl)S1)n1ccnc1 (stereo not given) | -0.365 | 
O=C1OCCN1/N=C/c1ccc([N+](=O)[O-])o1 | -6.39 | 
CC1(C)O[C@@H]2C[C@H]3[C@@H]4CCC5=CC(=O)C=C[C@]5(C)[C@H]4[C@@H](O)C[C@]3(C)[C@]2(C(=O)CO)O1 |  | 8.91 µM (active)
COc1cc2[nH]c(=O)[nH]c(=O)c2cc1OC | -3.43 | 
CCC1(C)CC(=O)NC1=O (stereo not given) | -2.98 | 
CC(=O)[C@H]1CC[C@H]2[C@@H]3C[C@H](C)C4=CC(=O)CC[C@]4(C)[C@H]3[C@@H](O)C[C@]12C |  | 2.51 µM (active)
CCn1cc(C(=O)O)c(=O)c2cc(F)c(N3CCNCC3)nc21 | -1.42 | 
CC1CC(O)CC(C)(C)C1 (stereo not given) | -0.957 | 
Cc1cc(OI)c(C(C)C)cc1-c1cc(C(C)C)c(OI)cc1C | 0.407 | 
CCNC(=O)N1CCN(CCCC(c2ccc(F)cc2)c2ccc(F)cc2)CC1 | -17 | 
CCc1cccc(N(C)C(N)=Nc2cccc3ccccc23)c1 | -1.24 | 
CCOc1cc(N)c(Cl)cc1C(=O)NCC1CN(Cc2ccc(F)cc2)CCO1 (stereo not given) | 0.0903 | 
CC(=O)Oc1ccc(C(=C2CCCCC2)c2ccc(OC(C)=O)cc2)cc1 | -2.09 | 
CO[C@H]1C=CO[C@@]2(C)Oc3c(C)c(O)c4c(O)c(c5c(c4c3C2=O)=NC2(CCN(CC(C)C)CC2)N=5)NC(=O)/C(C)=C\C=C/[C@H](C)[C@H](O)[C@@H](C)[C@@H](O)[C@@H](C)[C@H](OC(C)=O)[C@@H]1C | -0.473 | 
O=C(Nc1ccc([N+](=O)[O-])cc1)Nc1ccc([N+](=O)[O-])cc1 | -0.532 | 
CC(=O)Oc1ccc2c(c1)CC[C@@H]1[C@@H]2CC[C@]2(C)[C@@H](O)CC[C@@H]12 | -1.91 | 
CNCCCC1c2ccccc2C=Cc2ccccc21 | -3.85 | 

SMILES | max activation [%] | Potency
CCN(CC)CCNC(=O)c1ccc(NC(C)=O)cc1 | -1.35 | 
CC(=O)OCC(=O)[C@H]1CC[C@H]2[C@@H]3CCC4=CC(=O)CC[C@]4(C)[C@H]3CC[C@]12C | 2.69 | 
COc1cc2ncnc(Nc3ccc(F)c(Cl)c3)c2cc1OCCCN1CCOCC1 | -4.52 | 
C[N+]1(C)CCC(=C(c2ccccc2)c2ccccc2)CC1 | -1.49 | 
CCCCC1C(=O)N(c2ccccc2)N(c2ccc(O)cc2)C1=O (stereo not given) | 1.09 | 
CC(C)(C)C(=O)C(Oc1ccc(Cl)cc1)n1ccnc1 (stereo not given) |  | 12.6 µM (active)
CCC(C(=O)OCCOCCN(CC)CC)c1ccccc1 (stereo not given) | -2.49 | 
CO/N=C1\CN(c2nc3c(cc2F)c(=O)c(C(=O)O)cn3C2CC2)CC1CN (stereo not given) | -0.199 | 
O=C(O)Cc1ccc(-c2ccccc2)cc1 | -2.71 | 
CCCCC(=O)O[C@]1(C(=O)CO)CC[C@H]2[C@@H]3CCC4=CC(=O)CC[C@]4(C)[C@H]3[C@@H](O)C[C@@]21C |  | 6.31 µM (active)
CCc1nn(CCCN2CCN(c3cccc(Cl)c3)CC2)c(=O)n1CCOc1ccccc1 |  | 12.6 µM (active)
O=C(CCCCCCC(=O)Nc1ccccc1)NO | -13.8 | 
CN1CCN(CCCN2c3ccccc3Sc3ccc(S(=O)(=O)N(C)C)cc32)CC1 | 4.5 | 
O=C(N/N=C/c1ccc([N+](=O)[O-])o1)c1ccc(O)cc1 | -12.4 | 
CC(=O)CC(c1ccc([N+](=O)[O-])cc1)c1c(O)c2ccccc2oc1=O (stereo not given) | -1.52 | 
CN1CCN(c2c(F)cc3c(=O)c(C(=O)O)cn4c3c2OCN4C)CC1 | -1.24 | 
CCCCN(CCCC)CCCOC(=O)c1ccc(N)cc1 | 0.416 | 
C(=C\c1ccccc1)/CN1CCN(C(c2ccccc2)c2ccccc2)CC1 | 1.1 | 
Cc1c(C(=O)NN2CCCCC2)nn(-c2ccc(Cl)cc2Cl)c1-c1ccc(Cl)cc1 | -8.23 | 
O=C(CCCN1CCC(O)(c2ccc(Br)cc2)CC1)c1ccc(F)cc1 | -1.43 | 
